This is a sample that favours compounds with a hit; in the whole collection about 0.93% have one here.
TAR Tat displ: HIV-1 TAR-Tat binding disruption. HIV-1 TAR RNA, Tat peptide displacement FRET; stronger effect = higher value. z-score (test concentration not listed). 100,000 tested, 0.6% active. AID 1259389; active = z-score of 3 or more in at least 2 runs
CDC25B CDK2 inh: human CDC25B-CDK2/CyclinA binding inhibition; P30305+P24941; HTRF CDC25B-CDK2/CyclinA binding, anti-His/anti-Flag; stronger effect = higher value; z-score (concentration not given with the values); 94,000 tested, 0.72% active; in the data active = z-score above about 3.2
Each line names hits and unclear results; the compound was inactive in the other large screens.

CCOc1cc(CNc2ccc3[nH]c(=O)[nH]c3c2)cc(Br)c1OC	CDC25B CDK2 inh 6.1
O=C(NCCCN1CCCC1)NC1COc2ccccc2C1 (stereo not given)	none (no result: CDC25B CDK2 inh)
CCCCn1cc(S(=O)(=O)c2cccc(Cl)c2)c(=O)c2cc(F)c(N3CCN(C)CC3)cc21	none (no result: CDC25B CDK2 inh)
N#CC1=C2SCN(Cc3ccco3)CN2C(=O)CC1c1cccc2ccccc12 (stereo not given)	none
O=C1c2ccccc2-c2onc3c(N4CCOCC4)cc(NCCN4CCCC4)c1c23	none
O=C(Nc1c(F)cc(F)cc1Br)C1CCCN(c2nnc(N3CCCC3=O)s2)C1 (stereo not given)	none
Cc1nc2cc(S(=O)(=O)N3CCC(C(=O)NCCN4CCCC4)CC3)ccc2n1C1CCCC1	none
CCC(Sc1nc2ncccc2o1)C(=O)N1CCN(c2ncccn2)CC1 (stereo not given)	none (no result: CDC25B CDK2 inh)
CC(O)c1nc2ccc(-c3ccc4nc(C(C)O)[nH]c4c3)cc2[nH]1 (stereo not given)	CDC25B CDK2 inh 6.8
c1ccc(-n2nnnc2Oc2cccc(CNCc3cccnc3)c2)cc1	TAR Tat displ 21 (no result: CDC25B CDK2 inh)
CCOc1cc(C2CC(=O)N3CN(Cc4ccco4)CSC3=C2C#N)ccc1O (stereo not given)	none
O=C(O)c1ccccc1Sc1cc(C(=O)O)c(Sc2ccccc2C(=O)O)cc1C(=O)O	CDC25B CDK2 inh 15 (no result: TAR Tat displ)
CCc1cc2c(=O)oc(-c3ccccc3)nc2s1	none
Cn1c(=O)c2c3nc4ccccc4cc3c(=O)n(C)c2n(C)c1=O	CDC25B CDK2 inh 20.1 (no result: TAR Tat displ)
N=C1C(c2nc3ccccc3[nH]2)=C(O)CN1c1ccc(S(N)(=O)=O)cc1	TAR Tat displ 4.4
O=C(Nc1ccccc1)c1ccnc(Nc2ccc3c(c2)OCCO3)c1	none (no result: CDC25B CDK2 inh)
O=C(c1ccc2c(=O)n(Cc3ccc4c(c3)OCO4)c(=O)[nH]c2c1)N1CC=C(c2ccccc2)CC1	none (no result: CDC25B CDK2 inh)
Cc1oc2c(O)c(O)ccc2c(=O)c1-c1ccccc1	none (no result: TAR Tat displ)
CSc1cccc(NC(=O)CSc2nnc3c4c5c(sc4ncn23)CCCC5)c1	none
N[C@H](CO)C(=O)O	none (no result: TAR Tat displ)
COc1cc2ncc(S(=O)(=O)c3ccc(C)cc3)c(N3CCCC3)c2cc1OC	CDC25B CDK2 inh 9.6
COc1ccc(OCC(=O)Nc2nn3c(-c4ccco4)nnc3s2)cc1	TAR Tat displ 25
O=C(O)c1ccc(S(=O)(=O)c2ccc3c(c2)C(=O)N(Cc2ccccc2)C3=O)cc1	none (no result: TAR Tat displ)
Cc1cc(=O)oc2c(-c3ccccc3)n[nH]c(=O)c12	none (no result: TAR Tat displ)
O=c1c2c(nc3cc(-c4ccco4)[nH]n13)CSC2	CDC25B CDK2 inh 19 (no result: TAR Tat displ)
CCOc1ccc(S(=O)(=O)Nc2ccc3c(c2)N(S(=O)(=O)c2ccccc2)CCC3)cc1	none (no result: CDC25B CDK2 inh)
O=C1CC(c2ccccc2F)C2=C(CC(c3ccccc3Cl)CC2=O)N1 (stereo not given)	none
O=C1CC(c2ccco2)Cc2[nH]c(=O)c(-c3nc(-c4ccc(Br)cc4)cs3)cc21 (stereo not given)	TAR Tat displ 3.7, CDC25B CDK2 inh 8.2
Cc1sc2ncnc(Nc3ccc4c(c3)OCO4)c2c1C	none (no result: CDC25B CDK2 inh)
Nc1ccc(N2CCn3c(nc4ccccc43)C2)cc1	CDC25B CDK2 inh 13
CCOC(=O)C1CCN(S(=O)(=O)c2ccc3c(c2)NC(=O)CC(C)S3)CC1 (stereo not given)	none (no result: CDC25B CDK2 inh)
O=C(Nc1ccccc1Br)N1CCC2(CC1)Nc1cc(F)ccc1-n1cccc12	none (no result: CDC25B CDK2 inh)
COc1cccc(C2CC(=O)N3CN(C)CSC3=C2C#N)c1OC (stereo not given)	CDC25B CDK2 inh 4.32
Cc1cc(C)c2c(n1)nn1c(C)c(CCC(=O)NC3CCCC3)c(C)nc21	none
CCCCN1C(=O)N(c2cc(C)ccc2C)C2CS(=O)(=O)CC21 (stereo not given)	none
N#Cc1c(N)nc(SCC(=O)c2ccc(O)c(O)c2)c(C#N)c1-c1cccc(Cl)c1	none (no result: TAR Tat displ)
O=C(c1ccc2c(=O)n3c(nc2c1)CCCC3)N1CCCCC1	none (no result: CDC25B CDK2 inh)
COC(=O)c1ccc2[nH]c3c(c2c1)CCCC3	none (no result: TAR Tat displ)
COc1ccc(C2CC(=O)N3CN(c4ccccc4)CSC3=C2C#N)c(OC)c1 (stereo not given)	CDC25B CDK2 inh 5.2
COc1cccc(C2CC(=O)N3CN(C4CCCCC4)CSC3=C2C#N)c1OC (stereo not given)	CDC25B CDK2 inh 6.17
O=C(Nc1ccccc1F)c1cnc2sccn2c1=O	none (no result: TAR Tat displ)
Nc1cccc(N2CCn3c(nc4ccccc43)C2)c1	CDC25B CDK2 inh 7.4
CCCc1nc(SCc2cc(=O)n3nc(C4CC4)sc3n2)n[nH]1	none (no result: CDC25B CDK2 inh)
COC(=O)c1ccc(OC)c(CN2N=NC3C(=O)N(c4ccc(OC)cc4)C(=O)C32)c1 (stereo not given)	none
CCOC(=O)c1cc(S(=O)(=O)N2CCC(C(=O)OCC)CC2)[nH]n1	none (no result: CDC25B CDK2 inh)
CC(=O)Oc1cc2c(C(=O)N3CCCC3)c(C)oc2c2ccccc12	none
COc1ccc(-c2nnc(SCC(=O)Oc3cc(C)ccc3C)o2)cc1OC	none
CC1(c2ccccc2)Nc2ccccc2-c2nc3ccccc3n21 (stereo not given)	none (no result: TAR Tat displ)
COc1ccc(C2CC(=O)N3CN(C4CCCC4)CSC3=C2C#N)cc1OC (stereo not given)	CDC25B CDK2 inh 5.89
COc1ccc(-n2nnnc2CNS(=O)(=O)c2ccccc2)cc1	none (no result: CDC25B CDK2 inh)
Cn1c(=O)c(=O)n(C)c2cc(S(=O)(=O)CCC(=O)Nc3cccnc3)ccc21	none
COc1ccc(C2CC(=O)N3CN(c4ccc(Br)cc4)CSC3=C2C#N)cc1OC (stereo not given)	CDC25B CDK2 inh 5.59
CC(C)(C)c1nnc(Nc2cccc(F)c2)[nH]c1=O	none (no result: TAR Tat displ)
COC(=O)c1c(N)n(-c2ccc(OC)c(OC)c2)c2nc3ccccc3nc12	CDC25B CDK2 inh 10

Source: PubChem BioAssay (Center for Chemical Genomics, University of Michigan)
